Hits are enriched below; roughly 2% of the tested compounds scored in any of these assays.
ID4 binder: ID4 (human) binding; P47928; small molecule microarray, Flag-ID4 binding, fluorescence F/B; calls only; 31,000 tested, 1.2% active; call rule not given here;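 further: a binder raises fluorescence above local background on the spot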
Target sequence (P47928 whole entry, looked up): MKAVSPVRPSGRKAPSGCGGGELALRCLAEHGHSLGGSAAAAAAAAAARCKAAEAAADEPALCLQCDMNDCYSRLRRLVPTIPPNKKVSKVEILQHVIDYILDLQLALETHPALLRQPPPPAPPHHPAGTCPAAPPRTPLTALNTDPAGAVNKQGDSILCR
mut p53 react: re-activators of the mutant p53 pathway. SW480 PUMA-promoter luciferase, p53 mutant reactivation. activation, % at 9.98 µM. 28,000 tested, 1.5% active; in the data active means activation above about 52%; inconclusive means no clear call, values can overlap the other calls
STK33 inh: inhibitors of human STK33 kinase | Q9BYT3 | ADP-Glo luminescence, MBP substrate | inhibition, % at 12.5 µM | 27,000 tested, 0.44% active | AID 2322; in the data active means inhibition above about 20%; inconclusive means no clear call, values can overlap the other calls
Target sequence (Q9BYT3 whole entry, looked up): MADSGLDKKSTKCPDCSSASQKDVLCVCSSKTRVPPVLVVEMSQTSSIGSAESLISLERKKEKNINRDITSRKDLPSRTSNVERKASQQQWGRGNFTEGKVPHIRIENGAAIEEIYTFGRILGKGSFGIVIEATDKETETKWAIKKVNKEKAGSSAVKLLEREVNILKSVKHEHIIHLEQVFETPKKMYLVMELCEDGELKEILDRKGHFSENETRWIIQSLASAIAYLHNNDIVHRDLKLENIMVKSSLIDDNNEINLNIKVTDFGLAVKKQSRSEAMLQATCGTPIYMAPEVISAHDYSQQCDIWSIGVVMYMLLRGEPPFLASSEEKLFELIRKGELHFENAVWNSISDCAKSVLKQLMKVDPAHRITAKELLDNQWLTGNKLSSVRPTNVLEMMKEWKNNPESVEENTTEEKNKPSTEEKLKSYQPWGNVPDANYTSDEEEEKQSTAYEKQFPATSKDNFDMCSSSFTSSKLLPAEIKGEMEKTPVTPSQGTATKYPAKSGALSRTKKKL
Large screens that a line does not name were inactive.

O=C(CSCc1ccccc1Br)Nc1cccnc1	none
C[C@H]1CN([C@@H](C)CO)C(=O)Cc2cc(NC(=O)Cc3ccccc3)ccc2O[C@H]1CN(C)C(=O)Nc1ccccc1	ID4 binder active
NC(=O)c1c(NC(=O)CSc2ncn[nH]2)sc2c1CCC2	ID4 binder active
COC(=O)c1cn(CC(N)=O)c2ccccc12	none
Cc1ccc([N+](=O)[O-])c(OCCSc2ncccn2)c1	mut p53 react inconclusive
C[C@H]1CN([C@@H](C)CO)C(=O)c2cc(-c3cccc(F)c3)cnc2O[C@H]1CN(C)C(=O)Nc1cc(F)ccc1F	ID4 binder active (no result: STK33 inh)
COc1ccc(-c2cc(=O)c3ccc(OC)cc3o2)cc1	mut p53 react 66 (no result: ID4 binder)
COc1ccc(NC(=O)CSc2nc3c(c(C(F)(F)F)c2C#N)CCC3)c(OC)c1	none
CCCCN(C)S(=O)(=O)c1cc(-c2nnc3c4ccccc4c(C)nn23)ccc1OC	none
COc1ccc(Cl)cc1NC(=O)CN1C(=O)c2ccccc2S1(=O)=O	none
COc1ccc(C2C(C#N)=C(N)Oc3n[nH]c(-c4ccccc4)c32)cc1CSc1ccccn1 (stereo unspecified)	none
O=c1cc(-c2ccccc2)oc2cc(O)c(O)c(O)c12	none (no result: ID4 binder, STK33 inh)
Cc1ccccc1S(=O)(=O)N[C@H]1CCN(Cc2cccc(OCCO)c2)C1	none (no result: ID4 binder, mut p53 react)
CN1CCc2cccc3c2[C@H]1Cc1ccc(O)c(O)c1-3	STK33 inh 24 (no result: mut p53 react)
COc1ccc([Si](C)(C)[C@@H]2[C@@H](CCn3cc(CCO)nn3)O[C@]3(C(=O)N(Cc4ccc(N5CCOC5=O)cc4)c4ccccc43)[C@H]2C)cc1	STK33 inh 24 (no result: mut p53 react)
O=C(CNS(=O)(=O)c1cc(Cl)ccc1Cl)Nc1ccc(Oc2ccccc2)cc1	none
C=CCN(CC=C)C(=O)Cc1ccc(Br)cc1	none (no result: STK33 inh)
Cc1ccc(CN2C(=O)C(O)(CC(=O)c3c(C)coc3C)c3cc(Cl)ccc32)cc1 (stereo unspecified)	none
Cn1ccc2cc3c(cc21)CCN3C(=O)Nc1cccnc1	mut p53 react 69 (no result: STK33 inh)
Cc1cc(C(F)(F)F)c(C#N)c(SCC(=O)Nc2ccc(Cl)cc2)n1	mut p53 react 124
Cc1c(Br)c([N+](=O)[O-])nn1CC(=O)Nc1cccnc1	none
C[C@@H]1O[C@@H](O[C@@H]2[C@@H](O)[C@H](O[C@@H]3[C@@H](O)[C@@H](O)[C@H](O[C@H]4[C@H](OC(=O)[C@]56CCC(C)(C)C[C@H]5C5=CCC7[C@@]8(C)C[C@H](O)[C@H](O[C@@H]9O[C@H](C(=O)O)[C@@H](O)[C@H](O)[C@H]9O)[C@@](C)(CO)C8[C@H](O)C[C@@]7(C)[C@]5(C)C[C@H]6O)OC[C@H](O)[C@@H]4O)O[C@H]3C)OC[C@H]2O)[C@H](O)[C@H](O)[C@H]1O (stereo partly specified)	STK33 inh 23 (no result: mut p53 react)
COc1ccc(-c2cc(=O)c3c(O)cc(O)cc3o2)cc1O	STK33 inh 46 (no result: ID4 binder, mut p53 react)
Cn1cnc2nc(NCCO)nc(NCc3ccccc3)c21	none
COc1ccc(C(=O)CSc2n[nH]c(-c3ccc(C)cc3)n2)cc1	ID4 binder active
Cc1ccc(OC(=O)OCSc2nn[nH]n2)cc1	none (no result: ID4 binder, mut p53 react)
Cc1cc(=O)[nH]c(SCCOc2cccc(Oc3ccccc3)c2)n1	none
Cc1[nH]c(=O)[nH]c(=O)c1NS(=O)(=O)c1ccc2c(c1)CCCC2	none
CCCCOc1ccc(C(=O)CCN2CCCCC2)cc1	none (no result: ID4 binder, mut p53 react)
Cc1cc(C)c(C#N)c(SCC(=O)Nc2cc(C(F)(F)F)ccc2Cl)n1	none
COc1ccc(OCCCSc2ncccn2)cc1	mut p53 react 126
C=C[C@]1(C)C=C2CCC3C(C)(CCC[C@@]3(C)C(=O)O)C2CC1 (stereo partly specified)	none
COc1cccc(OCCSc2nc(N)cc(N)n2)c1	mut p53 react 64
CC[C@H](CO)Nc1nc(NCc2ccccc2)c2ncn(C(C)C)c2n1	mut p53 react 119
C#CCN1C(=O)C(O)(CC(=O)c2ccc(C)o2)c2ccccc21 (stereo unspecified)	none
COc1ccc(OC(C)C(=O)NCC2CCCO2)cc1 (stereo unspecified)	none
CC(C)C(NS(=O)(=O)c1ccccc1F)C(=O)O (stereo unspecified)	none
Cc1ccccc1C(C#N)C(CC#N)c1ccccc1 (stereo unspecified)	none (no result: STK33 inh)
Cc1ccc(-c2nnc3c4ccccc4c(C)nn23)cc1S(=O)(=O)N(C)CCO	mut p53 react 56
COc1cc2c(cc1C(F)(F)F)N(C(=O)Nc1cc(F)cc(-c3cccnc3)c1)CC2	none (no result: STK33 inh)
Cn1cc(C2=C(c3cn(CCCSC(=N)N)c4ccccc34)C(=O)NC2=O)c2ccccc21	STK33 inh 106 (no result: ID4 binder, mut p53 react)
COc1cccc(OCCCCSc2ncccn2)c1	none
COc1ccc(CN2C(=O)C(O)(CC(=O)c3ccco3)c3ccccc32)cc1OC (stereo unspecified)	none
COc1cccc2oc(-c3ccccc3)cc(=O)c12	none
Cc1ccc(O)c(N=Nc2ccccc2)n1	mut p53 react 103 (no result: STK33 inh)
COc1cccc(OC)c1C(=O)Nc1cccc(-c2nc3ncccc3o2)c1	none
CCn1c(SCC(=O)Nc2cccc3ccccc23)nnc1-c1ccco1	none
C[C@H](CO)N1C[C@H](C)[C@@H](CN(C)C(=O)c2ccccc2)OCCCC[C@H](C)Oc2ccc(NS(C)(=O)=O)cc2C1=O	ID4 binder active (no result: STK33 inh)
C=C(CO)C(=O)O[C@H]1CC(=C)[C@@H]2CC(=O)[C@H](C)[C@@H]2[C@H]2OC(=O)C(=C)[C@@H]21	none (no result: ID4 binder, mut p53 react)
COc1ccc([Si](C)(C)[C@H]2[C@H](CCO)O[C@@]3(C(=O)N(Cc4ccc(N5CCOC5=O)cc4)c4ccccc43)[C@@H]2C)cc1	STK33 inh inconclusive (no result: mut p53 react)
Cc1oc(C(C)(C)C)cc1-c1cc(N)n(-c2ccc(I)cc2)n1	none (no result: STK33 inh)
C[C@@H]1CCCCO[C@@H](CN(C)C(=O)CCCN(C)C)[C@@H](C)CN([C@H](C)CO)C(=O)c2cc(NS(=O)(=O)c3ccccc3)ccc2O1	ID4 binder active
C[C@@H]1CC(=O)c2c(ccc3c2C(=O)c2cccc(O)c2C3=O)C1	none (no result: mut p53 react)
O=C(/C=C/c1ccccc1)c1ccc(O)cc1	STK33 inh 27 (no result: ID4 binder, mut p53 react)
CCOC(=O)c1c(NC(=O)CSc2ncn[nH]2)sc2c1CCCC2	none
O=c1c(O[C@@H]2O[C@H](CO)[C@H](O)[C@H](O)[C@H]2O)c(-c2ccc(O)c(O)c2)oc2cc(O)cc(O)c12	none (no result: ID4 binder, mut p53 react)
O=c1[nH]c2ccccc2c(=O)n1CCCO	none
CC(=O)c1c(O)cc(O[C@@H]2O[C@H](CO)[C@@H](O)[C@H](O)[C@H]2O)cc1O	none (no result: ID4 binder)
O=C(O)C1C2C=CC(O2)C1C(=O)Nc1ccc(S(=O)(=O)N2CCc3ccccc32)cc1 (stereo unspecified)	ID4 binder active
CC(=O)c1cccc(NC(=O)C(C)NS(=O)(=O)c2ccc(Br)cc2)c1 (stereo unspecified)	none
C[C@@H]1CN([C@@H](C)CO)C(=O)c2cc(-c3ccccc3)cnc2O[C@H]1CN(C)C(=O)c1cccc(F)c1	none (no result: mut p53 react, STK33 inh)

Screening data as filed in PubChem.
